PubChem BioAssay AID1159580 (chemical genetic matrix, 2015)
Several values for one entry are separate records, joined by “and”; a condition that tells them apart may be missing. Identical values can stand only once. About 2,000 (36%) of roughly 5,500 compounds were called active. Another 18% or so got no clear call; they are omitted. This is one part of the list. Values without a mark were called inactive. No stated cut-off is given here; in the data, active means normalized growth mostly below about 0.91 (no sharp cut-off); inconclusive means no clear call, values can overlap the other calls; inactive means mostly above about 0.92.

Test: chemical genetic growth profiling, strain panel (AID 1159580);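 further: tested at 20 µM; growth read once vehicle control cultures reached saturation at 30 °C; 1 = growth at the plate median or of vehicle wells; lower values mean less growth of the strain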
Settings: growth OD
[1] = S. cerevisiae deletion strains, locus YMR307W, strain GAS1, hits give low values

## C=C(C)[C@@H]1[C@H]2OC(=O)[C@@H]1[C@]1(O)C[C@H]3O[C@]34C(=O)O[C@H]2[C@]14C
S. cerevisiae deletion strains, locus YAL013W, strain DEP1, hits give low values
  normalized growth: 0.985
S. cerevisiae deletion strains, locus YBR021W, strain FUR4, hits give low values
  normalized growth: 1.01
S. cerevisiae deletion strains, locus YBR229C, strain ROT2, hits give low values
  normalized growth: 0.947
S. cerevisiae deletion strains, locus YCL029C, strain bik1, hits give low values
  normalized growth: 0.997
S. cerevisiae deletion strains, locus YDL035C, strain GPR1, hits give low values
  normalized growth: 0.987
S. cerevisiae deletion strains, locus YDL074C, strain BRE1, hits give low values
  normalized growth: 1.02
S. cerevisiae deletion strains, locus YDL101C, strain DUN1, hits give low values
  normalized growth: 0.98
S. cerevisiae deletion strains, locus YDL134C, strain PPH21, hits give low values
  normalized growth: 0.988
S. cerevisiae deletion strains, locus YDL185W, strain tfp1, hits give low values
  normalized growth: 1
S. cerevisiae deletion strains, locus YDL192W, strain arf1, hits give low values
  normalized growth: 0.99
S. cerevisiae deletion strains, locus YDR101C, strain arx1, hits give low values
  normalized growth: 1
S. cerevisiae deletion strains, locus YDR150W, strain NUM1, hits give low values
  normalized growth: 0.971
S. cerevisiae deletion strains, locus YDR162C, strain NBP2, hits give low values
  normalized growth: 0.987
S. cerevisiae deletion strains, locus YDR318W, strain mcm21, hits give low values
  normalized growth: 1.01
S. cerevisiae deletion strains, locus YDR388W, hits give low values
  normalized growth: 1.01
S. cerevisiae deletion strains, locus YDR502C, strain sam2, hits give low values
  normalized growth: 0.994
S. cerevisiae deletion strains, locus YEL061C, strain CIN8, hits give low values
  normalized growth: 0.987
S. cerevisiae deletion strains, locus YER110C, hits give low values
  normalized growth: 0.973
S. cerevisiae deletion strains, locus YER155C, strain BEM2, hits give low values
  normalized growth: 0.999
S. cerevisiae deletion strains, locus YER167W, strain BCK2, hits give low values
  normalized growth: 1
S. cerevisiae deletion strains, locus YGL078C, strain dbp3, hits give low values
  normalized growth: 0.994
S. cerevisiae deletion strains, locus YGL086W, strain mad1, hits give low values
  normalized growth: 0.99
S. cerevisiae deletion strains, locus YGL248W, strain PDE1, hits give low values
  normalized growth: 0.98
S. cerevisiae deletion strains, locus YGR078C, strain PAC10, hits give low values
  normalized growth: 1.01
S. cerevisiae deletion strains, locus YGR135W, strain pre9, hits give low values
  normalized growth: 1
S. cerevisiae deletion strains, locus YGR229C, strain SMI1, hits give low values
  normalized growth: 1.01
S. cerevisiae deletion strains, locus YGR252W, strain gcn5, hits give low values
  normalized growth: 0.95
S. cerevisiae deletion strains, locus YHR030C, strain SLT2, hits give low values
  normalized growth: 0.996 and 1.03
S. cerevisiae deletion strains, locus YHR079C, strain IRE1 (second series), hits give low values
  normalized growth: 1
S. cerevisiae deletion strains, locus YHR079C, strain IRE1, hits give low values
  normalized growth: 0.993
S. cerevisiae deletion strains, locus YHR094C, strain hxt1, hits give low values
  normalized growth: 0.996
S. cerevisiae deletion strains, locus YHR129C, strain ARP1, hits give low values
  normalized growth: 1
S. cerevisiae deletion strains, locus YHR200W, strain rpn10, hits give low values
  normalized growth: 1
S. cerevisiae deletion strains, locus YIL066C, strain RNR3, hits give low values
  normalized growth: 0.97
S. cerevisiae deletion strains, locus YIL073C, strain SPO22, hits give low values
  normalized growth: 0.982
S. cerevisiae deletion strains, locus YIL125W, strain kgd1, hits give low values
  normalized growth: 0.99
S. cerevisiae deletion strains, locus YIR030C, strain dcg1, hits give low values
  normalized growth: 0.99
S. cerevisiae deletion strains, locus YJL095W, strain BCK1, hits give low values
  normalized growth: 1.02 and 0.989
S. cerevisiae deletion strains, locus YJL134W, strain LCB3, hits give low values
  normalized growth: 0.984
S. cerevisiae deletion strains, locus YJL168C, strain set2, hits give low values
  normalized growth: 1
S. cerevisiae deletion strains, locus YJL187C, strain SWE1 (second series), hits give low values
  normalized growth: 0.986
S. cerevisiae deletion strains, locus YJR043C, strain POL32, hits give low values
  normalized growth: 1.02
S. cerevisiae deletion strains, locus YJR066W, strain TOR1, hits give low values
  normalized growth: 0.962
S. cerevisiae deletion strains, locus YJR075W, strain HOC1, hits give low values
  normalized growth: 1
S. cerevisiae deletion strains, locus YKL009W, strain mrt4, hits give low values
  normalized growth: 0.96
S. cerevisiae deletion strains, locus YKL068W, hits give low values
  normalized growth: 0.997
S. cerevisiae deletion strains, locus YKL085W, strain MDH1 (second series), hits give low values
  normalized growth: 0.996
S. cerevisiae deletion strains, locus YKL085W, strain MDH1, hits give low values
  normalized growth: 0.996
S. cerevisiae deletion strains, locus YKL190W, strain CNB1, hits give low values
  normalized growth: 1
S. cerevisiae deletion strains, locus YKR001C, strain vps1, hits give low values
  normalized growth: 1.01
S. cerevisiae deletion strains, locus YLR039C, strain RIC1, hits give low values
  normalized growth: 0.972
S. cerevisiae deletion strains, locus YLR058C, strain SHM2, hits give low values
  normalized growth: 0.964
S. cerevisiae deletion strains, locus YLR102C, strain apc9, hits give low values
  normalized growth: 1
S. cerevisiae deletion strains, locus YLR113W, strain HOG1, hits give low values
  normalized growth: 0.982
S. cerevisiae deletion strains, locus YLR262C, strain YPT6, hits give low values
  normalized growth: 0.93
S. cerevisiae deletion strains, locus YLR268W, strain sec22, hits give low values
  normalized growth: 1.07
S. cerevisiae deletion strains, locus YLR330W, strain CHS5, hits give low values
  normalized growth: 0.983
S. cerevisiae deletion strains, locus YLR342W, strain FKS1 (second series), hits give low values
  normalized growth: 1.01
S. cerevisiae deletion strains, locus YLR371W, strain rom2, hits give low values
  normalized growth: 0.988
S. cerevisiae deletion strains, locus YLR418C, strain cdc73, hits give low values
  normalized growth: 0.998
S. cerevisiae deletion strains, locus YML016C, strain PPZ1, hits give low values
  normalized growth: 0.982
S. cerevisiae deletion strains, locus YML032C, strain rad52, hits give low values
  normalized growth: 1.02
S. cerevisiae deletion strains, locus YML124C, strain tub3, hits give low values
  normalized growth: 0.992
S. cerevisiae deletion strains, locus YMR078C, strain ctf18, hits give low values
  normalized growth: 1
S. cerevisiae deletion strains, locus YMR223W, strain ubp8, hits give low values
  normalized growth: 0.983
S. cerevisiae deletion strains, locus YMR263W, strain SAP30, hits give low values
  normalized growth: 1.01
[1]
  normalized growth: 0.987
S. cerevisiae deletion strains, locus YNL067W, strain RPL9B, hits give low values
  normalized growth: 1.02
S. cerevisiae deletion strains, locus YNL128W, strain TEP1, hits give low values
  normalized growth: 0.976
S. cerevisiae deletion strains, locus YNL153C, strain GIM3, hits give low values
  normalized growth: 0.998
S. cerevisiae deletion strains, locus YNL183C, strain NPR1, hits give low values
  normalized growth: 0.954
S. cerevisiae deletion strains, locus YNL233W, strain BNI4, hits give low values
  normalized growth: 1
S. cerevisiae deletion strains, locus YNL250W, strain rad50, hits give low values
  normalized growth: 0.975
S. cerevisiae deletion strains, locus YNL271C, strain bni1, hits give low values
  normalized growth: 1.01
S. cerevisiae deletion strains, locus YNL298W, strain CLA4, hits give low values
  normalized growth: 0.999
S. cerevisiae deletion strains, locus YNL307C, strain MCK1, hits give low values
  normalized growth: 0.987
S. cerevisiae deletion strains, locus YNL322C, strain KRE1, hits give low values
  normalized growth: 0.994
S. cerevisiae deletion strains, locus YNR052C, strain pop2, hits give low values
  normalized growth: 1
S. cerevisiae deletion strains, locus YOL006C, strain TOP1, hits give low values
  normalized growth: 1.03
S. cerevisiae deletion strains, locus YOL012C, strain htz1
  normalized growth: 0.801
S. cerevisiae deletion strains, locus YOL147C, strain pex11, hits give low values
  normalized growth: 0.991
S. cerevisiae deletion strains, locus YOR061W, strain CKA2, hits give low values
  normalized growth: 0.976
S. cerevisiae deletion strains, locus YOR069W, strain VPS5, hits give low values
  normalized growth: 0.98
S. cerevisiae deletion strains, locus YOR136W, strain idh2, hits give low values
  normalized growth: 0.986
S. cerevisiae deletion strains, locus YOR144C, strain elg1, hits give low values
  normalized growth: 0.997
S. cerevisiae deletion strains, locus YOR184W, strain ser1, hits give low values
  normalized growth: 0.985
S. cerevisiae deletion strains, locus YOR231W, strain MKK1, hits give low values
  normalized growth: 1.02
S. cerevisiae deletion strains, locus YOR316C, strain cot1, hits give low values
  normalized growth: 0.995
S. cerevisiae deletion strains, locus YPL055C, strain LGE1, hits give low values
  normalized growth: 0.978
S. cerevisiae deletion strains, locus YPL241C, strain CIN2, hits give low values
  normalized growth: 0.994
S. cerevisiae deletion strains, locus YPL256C, strain CLN2, hits give low values
  normalized growth: 1.05
S. cerevisiae deletion strains, locus YPR119W, strain clb2, hits give low values
  normalized growth: 0.991
S. cerevisiae deletion strains, locus YPR141C, strain kar3, hits give low values
  normalized growth: 0.981
S. cerevisiae deletion strains, locus YPR163C, strain tif3, hits give low values
  normalized growth: 1
S. cerevisiae deletion strains, locus YPR167C, strain met16, hits give low values
  normalized growth: 1
S. cerevisiae deletion strains, strain wtn01, hits give low values
  normalized growth: 1.02
S. cerevisiae strains, strain wild type, hits give low values
  normalized growth: 0.981

## CC(C)(O)C1C2OC(=O)C1C1(O)CC3OC34C(=O)OC2C14C (stereo not given) (tested in a mixture with another compound)
S. cerevisiae deletion strains, locus YAL040C, strain CLN3, hits give low values
  normalized growth: 0.454 (active)
S. cerevisiae deletion strains, locus YCL061C, strain MRC1 (second series), hits give low values
  normalized growth: 1.01
S. cerevisiae deletion strains, locus YDR363W, strain ESC2, hits give low values
  normalized growth: 0.969
[1]
  normalized growth: 0.983
S. cerevisiae deletion strains, locus YNL175C, strain NOP13, hits give low values
  normalized growth: 0.537 (active)
S. cerevisiae deletion strains, locus YNL197C, strain WHI3, hits give low values
  normalized growth: 1
S. cerevisiae deletion strains, locus YNL224C, strain SQS1, hits give low values
  normalized growth: 1
S. cerevisiae deletion strains, locus YOR083W, strain WHI5 (second series), hits give low values
  normalized growth: 0.502 (active)
